Measured values reported in PubChem BioAssay AID602127 (Broad Institute, 2011).
Results with a measured potency or affinity are listed apart.

Target: Cyclin-dependent kinase 2 (Homo sapiens) (UniProt P24941)
Experiment: CDK2 kinase inhibitors, off-target check, dose response, selectivity assay for Dyrk1A inhibitor project, biochemical, cherry-picked samples (AID 602127)
Details: CDK2/cyclin A kinase, ADP-Glo luminescence, 60 min; series mostly up to 10 µM; activity change, negative = inhibition: at the top concentration;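 active = every repeat test judged active, meaning a falling signal with potency within twice the top valid dose; inconclusive = repeat tests disagree on the call; inactive = every repeat test inactive, including signal moving upward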

Activity change, negative = inhibition, inactive:
CC(=O)Nc1ccc(SCc2ncc(-c3ccccc3)o2)cc1 -20.5%
Cc1nc(CNc2ncnc3ccc(-c4ccc5c(c4)OCO5)cc23)cs1 1.07%
CN(C)S(=O)(=O)c1ccc(NC(=O)c2cc3ccccc3o2)cc1 3.94%
Clc1ccc(CNc2ccnc(-c3ccc4[nH]ncc4c3)n2)cc1Cl -5.16%
O=C(O)COc1ccc(/C=C/c2nc3ccc([N+](=O)[O-])cc3s2)cc1 7.07%
COc1ccc(C(=O)c2sc(Nc3ccccc3F)nc2N)cc1 10%
CSCC(=O)Nc1nc(-c2ccc3c(c2)OCCO3)cs1 -13.3%
O=C(Nc1nc(-c2ccc3c(c2)OCCO3)cs1)c1ccco1 1.2%
CCOC(=O)c1ccc(-c2ccc3ncnc(N(C)Cc4sccc4C)c3c2)o1 -1.21%
COc1cccc(NC(=O)c2sc(NC(=O)c3ccncc3)nc2C)c1 -3.42%
COc1ccc(-c2nccc(NCc3ccc(C)cc3)n2)cc1 -10.5%
c1cncc(CNc2ccnc(-c3ccc4cn[nH]c4c3)n2)c1 2.85%
c1cncc(-c2nc(NCc3ccco3)c3ccccc3n2)c1 -17.4%
CN(C)c1ccc(-c2nccc(NCc3cccs3)n2)cc1 1.17%
O=[N+]([O-])c1cc(Nc2nccc(-c3ccc4c(c3)OCO4)n2)cc(C(F)(F)F)c1 -0.986%
Cc1occc1CNc1ncnc2ccc(-c3ccc4c(c3)OCO4)cc12 -0.879%
COc1cccc(Nc2nc(NCCO)c3ccccc3n2)c1 -5.17%
N#Cc1c(C(F)(F)F)cc(-c2cccc(Cl)c2)[nH]c1=O 1.81%
c1csc(CCNc2ncnc3ccc(-c4ccc5c(c4)OCO5)cc23)c1 -13.2%
